Several values for one entry are separate records, joined by “and”; a condition that tells them apart may be missing. Equal values may be shown once. The panel holds about 83,000 compounds, 20% with a hit somewhere; the sample as a whole holds those more often.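 The test compound was applied at a single concentration to cells in 96-well plates for 48 hours, and percent growth was recorded.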 Activity calls are given as the source filed them. The calls were made as follows: active = growth percent below 10; inactive = the rest.
Tests used:
Assay in all cases: NCI-60 one-dose screen, 48 h (100 = growth as untreated, 0 = no growth, -100 = all killed)
[1] = test system: NCI-H23 lung; settings: 10 µM unless noted
[2] = test system: NCI-H226 lung
[3] = test system: NCI-H322M lung
[4] = test system: NCI-H460 lung
[5] = test system: HOP-92 NSCLC
[6] = test system: NCI-H522 lung
[7] = test system: A549/ATCC NSCLC
[8] = test system: 786-0 renal
[9] = test system: COLO 205 colon
[10] = test system: HOP-62 NSCLC

Measured: growth

CN1CCN(c2ccc3nc(-c4c(N)c5c(F)cccc5[nH]c4=O)[nH]c3c2)CC1
5.09% (active) and 26.8% (inactive): [9]; 10 µM unless noted
inactive: [1] 27.9% and 34.1% | [2]; 10 µM unless noted 54.8% and 71.3% | [3]; 10 µM unless noted 52.4% and 61.6% | [5]; 10 µM unless noted 43.9% and 44.5% | [6]; 10 µM unless noted 18.5% and 53.8% | [7]; 10 µM unless noted 12.9% and 22.3% | [8]; 10 µM unless noted 38.1% and 24.8%
active: [4]; 10 µM unless noted 6.56% and 7.99%

COc1cc(-c2nccc3cc4c(cc23)OCO4)cc(OC)c1OC
11.2% (inactive) and -13.8% (active): [9]; 10 µM unless noted
inactive: [1] 56.9% and 46.7% | [2]; 10 µM unless noted 62.9% and 49.7% | [3]; 10 µM unless noted 66.1% and 71.6% | [10]; 10 µM unless noted 38.1% and 39.4% | [4]; 10 µM unless noted 18.1% and 14.8% | [5]; 10 µM unless noted 58.3% | [7]; 10 µM unless noted 46.6% and 38.9% | [8]; 10 µM unless noted 38.6% and 66.7%
active: [6]; 10 µM unless noted -0.618%

CC(C)(C)c1ccc(O)c(CNC2CCCCC2)c1
9.74% (active) and 107% (inactive): [9]; 10 µM unless noted
inactive: [1] 96.6% and 90.8% | [2]; 10 µM unless noted 96.5% and 81.2% | [3]; 10 µM unless noted 97.6% and 100% | [4]; 10 µM unless noted 103% and 93.6% | [5]; 10 µM unless noted 72.4% and 84.3% | [6]; 10 µM unless noted 102% and 84.8% | [7]; 10 µM unless noted 99.2% and 84.7% | [8]; 10 µM unless noted 96.1% and 80.4%

CCN(CC)CCNc1ccc(C)c2sc3ccccc3c(=O)c12 (tested in a mixture with another compound)
active: [4]; 10 µM unless noted 8.45% and 5.28%
inactive: [1] 46.1% and 52.4% | [2]; 10 µM unless noted 64.9% and 64.7% | [3]; 10 µM unless noted 30% and 56% | [5]; 10 µM unless noted 68.6% and 38.1% | [6]; 10 µM unless noted 22.6% and 39.6% | [7]; 10 µM unless noted 21.9% and 19.8% | [8]; 10 µM unless noted 33.7% and 37.3% | [9]; 10 µM unless noted 27% and 14.7%

Oc1c(CN2CCCCC2)ccc2cccnc12
inactive: [1] 79% and 80.2% | [2]; 10 µM unless noted 63.8% and 33.7% | [3]; 10 µM unless noted 36.5% and 32.4% | [10]; 10 µM unless noted 52.1% and 41.1% | [4]; 10 µM unless noted 21.1% and 10.5% | [7]; 10 µM unless noted 43.6% and 36% | [8]; 10 µM unless noted 11% and 42.4% | [9]; 10 µM unless noted 66.7% and 80.4%
-3.86% (active) and 16.2% (inactive): [6]; 10 µM unless noted

CNC(=O)c1cc(Oc2ccc(CC(=O)Nc3cc(C(C)(C)C)nn3C)cc2)ccn1
inactive: [2]; 30 µM 49.4% | [3]; 1 µM 92.5% | [3]; 30 µM 105% | [10]; 1 µM 55% | [10]; 10 µM 77.6% | [10]; 30 µM 75.1% | [4]; 1 µM 79.4% | [4]; 30 µM 80.7% | [5]; 1 µM 74.7% | [5]; 30 µM 92.6% | [6]; 1 µM 74.3% | [6]; 30 µM 71.7% | [7]; 1 µM 71.2% | [7]; 30 µM 80.8% | [8]; 1 µM 90.7% | [8]; 30 µM 93.8% | [9]; 10 µM 77.1% | [9]; 30 µM 91.2%

CC#C[C@]1(O)CC[C@H]2[C@@H]3CCC4=CC(=O)CCC4=C3[C@@H](c3ccc4c(c3)OCO4)C[C@@]21C
active: [2]; 100 µM -21.7% | [3]; 100 µM 7.01% | [4]; 100 µM -45.9% | [5]; 100 µM -33.2% | [6]; 100 µM -37.9% | [7]; 100 µM -19.7% | [8]; 100 µM -30.5%

CCc1ccccc1-n1c(N)c(C#N)c(-c2ccc(OC)c(OC)c2)c(C#N)c1=O
inactive: [3]; 100 µM 39.5% | [10]; 10 µM 95.2% | [4]; 100 µM 30.1% | [7]; 100 µM 79.9% | [9]; 10 µM 138% | [9]; 100 µM 115%
active: [2]; 100 µM 8% | [10]; 100 µM -28.6% | [5]; 100 µM -34.6% | [6]; 100 µM -8.58% | [8]; 100 µM -9.15%

CCOC(=O)c1sc(N)nc1-c1ccccc1
inactive: [2]; 10 µM unless noted 98.7% | [3]; 10 µM unless noted 97% | [10]; 10 µM unless noted 87.9% | [4]; 10 µM unless noted 104% | [6]; 10 µM unless noted 95.5% | [7]; 10 µM unless noted 101% | [8]; 10 µM unless noted 95.1% | [9]; 10 µM unless noted 102%

N#CCCOc1ccccc1
inactive: [2]; 10 µM unless noted 110% | [10]; 10 µM unless noted 95.3% | [4]; 10 µM unless noted 105% | [5]; 10 µM unless noted 84.6% | [6]; 10 µM unless noted 87.7% | [7]; 10 µM unless noted 96.7% | [8]; 10 µM unless noted 98.2% | [9]; 10 µM unless noted 106%

O=C(Nc1ccc(Cl)cc1)c1cc2ccccc2cc1O
63.6% (inactive) and 5.51% (active): [10]; 10 µM unless noted
67.1% (inactive) and -31.9% (active): [8]; 10 µM unless noted
inactive: [2]; 10 µM unless noted 54.4% and 42.1% | [3]; 10 µM unless noted 17.1% and 19.6% | [7]; 10 µM unless noted 68.2% and 26.4% | [9]; 10 µM unless noted 91.4% and 70.4%
active: [4]; 10 µM unless noted 8.06% and -15.7% | [5]; 10 µM unless noted -9.86%
26.1% (inactive) and -32.3% (active): [6]; 10 µM unless noted

O=C(O)C1C2C=CC(C2)C1C(=O)O (stereo not given)
inactive: [2]; 10 µM unless noted 105% and 38.6% and 91.2% | [3]; 10 µM unless noted 99.3% and 38.9% and 104% | [10]; 10 µM unless noted 114% and 30.1% and 92.8% | [4]; 10 µM unless noted 104% and 13.9% and 105% | [5]; 10 µM unless noted 98.6% and 98.2% | [6]; 10 µM unless noted 87.1% and 102% | [7]; 10 µM unless noted 93.5% and 13.4% and 97.7% | [8]; 10 µM unless noted 105% and 28.3% and 104% | [9]; 10 µM unless noted 115% and 46.9% and 118%

Oc1ccc(/C=C/c2ccccc2)cc1
inactive: [2]; 10 µM unless noted 104% and 103% | [3]; 10 µM unless noted 77.6% and 83.4% | [4]; 10 µM unless noted 73.4% and 61.5% | [5]; 10 µM unless noted 95.7% | [6]; 10 µM unless noted 72.1% and 29.2% | [7]; 10 µM unless noted 76.1% and 59.9% | [8]; 10 µM unless noted 32.8% and 45.1% | [9]; 10 µM unless noted 104% and 132%

Nc1ccc2ccc(N)cc2c1
inactive: [2]; 10 µM unless noted 95.7% | [3]; 10 µM unless noted 69.1% | [4]; 10 µM unless noted 91.7% | [5]; 10 µM unless noted 101% | [7]; 10 µM unless noted 82.5% | [8]; 10 µM unless noted 94.3% | [9]; 10 µM unless noted 89.6%

COc1ccc2c(=O)cc(-c3ccccc3)[nH]c2c1
35.3% (inactive) and -14.1% (active): [8]; 10 µM unless noted
inactive: [2]; 10 µM unless noted 57.3% and 23.8% | [3]; 10 µM unless noted 66.1% and 56.9% | [10]; 10 µM unless noted 30.1% and 21.2% | [5]; 10 µM unless noted 53.8% | [7]; 10 µM unless noted 22.6% and 13.9%
active: [4]; 10 µM unless noted 6.58% and 4.24% | [6]; 10 µM unless noted -20% and -68.2% | [9]; 10 µM unless noted -19.6% and -7.06%

CCCCCCCCCCCCCCCc1cc(O)ccc1N
active: [6]; 10 µM unless noted -22.4% and -23.6%
inactive: [2]; 10 µM unless noted 33.9% and 99.6% | [3]; 10 µM unless noted 102% and 84.1% | [10]; 10 µM unless noted 103% and 110% | [4]; 10 µM unless noted 109% and 102% | [5]; 10 µM unless noted 105% | [7]; 10 µM unless noted 89.3% and 99.8% | [8]; 10 µM unless noted 77.6% and 21.1% | [9]; 10 µM unless noted 107% and 114%

O=C(O)c1cc(C(=O)O)cc([N+](=O)[O-])c1
inactive: [2]; 10 µM unless noted 102% | [3]; 10 µM unless noted 105% | [4]; 10 µM unless noted 110% | [5]; 10 µM unless noted 111% | [6]; 10 µM unless noted 94.3% | [7]; 10 µM unless noted 106% | [8]; 10 µM unless noted 101% | [9]; 10 µM unless noted 110%

COc1cc2nc(N3CCC[C@@H](NC(=O)C4COc5ccccc5O4)C3)nc(N)c2cc1OC (stereo not given in full)
inactive: [2]; 10 µM unless noted 102% and 99.7% | [3]; 10 µM unless noted 96.1% and 102% | [10]; 10 µM unless noted 107% and 102% | [4]; 10 µM unless noted 105% and 107% | [5]; 10 µM unless noted 87% and 83% | [6]; 10 µM unless noted 96.4% and 93.9% | [7]; 10 µM unless noted 95.7% and 93.9% | [8]; 10 µM unless noted 97.4% and 96.9% | [9]; 10 µM unless noted 108% and 107%

O=c1c2ccccc2nc2n1Cc1nc3ccccc3c(=O)n1C2
inactive: [2]; 10 µM unless noted 89.5% and 97.8% | [3]; 10 µM unless noted 97.8% and 102% | [10]; 10 µM unless noted 114% and 105% | [4]; 10 µM unless noted 95.1% and 101% | [5]; 10 µM unless noted 95.3% and 114% | [6]; 10 µM unless noted 89.9% and 93.3% | [7]; 10 µM unless noted 102% and 100% | [8]; 10 µM unless noted 103% and 104% | [9]; 10 µM unless noted 111% and 130%

Reference: PubChem BioAssay (NCI)
